Sampled rows, rich in hits. Any-hit rate of the full collection: about 14%.
HCV inh – qHTS Assay for Inhibitors of Hepatitis C Virus (HCV) | Huh7.5.1 HCVcc-Cre infection, luciferase reporter, 44 h | Potency, µM (titrated, usually from 41.8 µM), without a hit: at the top dose activity change, negative = inhibition, most hits filed as inhibitors | 3.4% of 340,000 active; further: potency means the concentration at half of the fitted maximal effect
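Compounds are dispensed onto cells plated 4 h earlier at 1,000 per well, with HCVcc-Cre virus (about 0.5 moi) added next. Following 44 h of culture, luminescent signal is measured for 15 sec after 15 min with substrate at room temperature.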
Pf growth 96h – Primary qHTS for delayed death inhibitors of the malarial parasite plastid, 96 hour incubation | P. falciparum luciferase reporter growth, 96 h | Potency, µM (top dose mostly 28.7 µM), without a hit: at the top dose activity change, negative = inhibition, usual class: inhibitors | 6.9% of 320,000 active | AID 504834, 2011; further: potency means the concentration at half of the fitted maximal effect
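Delayed-death screen, second-generation endpoint: infected erythrocytes, 2% hematocrit, 0.05% parasitemia final; 96 hours at 37 C, 5% CO2; luciferase detection reagent; luminescence decrease equals reduced growth.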
MARV entry inh – qHTS for inhibitors of binding or entry into cells for Marburg Virus; Marburg virus pseudotyped entry inhibition, cell reporter; Potency, µM (highest dose often 37.8 µM), for inactives: at the top dose activity change, negative = inhibition, hits mostly inhibitors; 1.8% of 300,000 active; calls by dose curve; tested in HEK293 cells; further: potency means the concentration at half of the fitted maximal effect
HCMV inh – qHTS Assay for inhibitors of the human cytomegalovirus (HCMV); HFF cells, HCMV-luciferase reporter, 72 h; hits give low values; 4.5% of 410,000 active; activity change, negative = inhibition, % at 57.5 µM; in the data active means activity change below about -60%; inconclusive means no clear call, values can overlap the other calls; inactive means above about -39%
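Steps: HFFs plated, 16 h 37C; compounds added; HCMV-luciferase added to MOI 1 PFU/cell; 72 h 37C; OneGlo reagent, 5 min room temperature; luminescence read, normalized to controls.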
Pf growth 48h – Primary qHTS for delayed death inhibitors of the malarial parasite plastid, 48 hour incubation | P. falciparum luciferase growth in erythrocytes, 48 h | Potency, µM (series often up to 28.7 µM), for the others: at the top dose activity change, negative = inhibition, hits mostly inhibitors | 5.9% of 310,000 active | AID 504832, 2011; further: potency means the concentration at half of the fitted maximal effect
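A one-generation exposure of luciferase-tagged malaria parasites in RPMI 1640/Albumax erythrocyte culture, 37 C and 5% CO2. Inhibition is inferred from decreased luminescence after adding detection reagent.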
LASV entry inh – qHTS for Inhibitors of binding or entry into cells for Lassa Virus. 1.2% of 300,000 active. Lassa virus pseudotype entry inhibition, cell reporter. Potency, µM (titrated, usually from 37.9 µM), without a hit: top-dose activity change, negative = inhibition, most hits filed as inhibitors; calls by dose curve; tested in HEK293 cells; further: potency means the concentration at half of the fitted maximal effect; nearly all actives have a fitted effect of over 50% in size
An asterisk follows results filed as active; ? = inconclusive; . = no result given; [ ] = another dose, or the depositor's remark. Unless noted, the call rests on the fitted dose curve; in most records, active means well fitted inhibition curve with a large enough effect; inconclusive means small, poorly fitted or top-dose-only effect, or another doubt; inactive means no such curve, though single readings can be large or run the other way. On the % scale 0 is the no-effect control and ±100 the full control effect.

SMILES	HCV inh	Pf growth 96h	MARV entry inh	HCMV inh	Pf growth 48h	LASV entry inh
Cc1ccccc1N1C(=O)C2C3C=CC(CC3)C2C1=O (stereo not given)	24%	-26%	-4%	-11	-26%	0%
Fc1ccc(F)c(NC(=S)NCCc2ccccc2)c1	-14%	42%	?	-66*	6%	?
COc1ccc(CCC(=O)N/N=C(\C)c2ccc3c(c2)OCO3)cc1	-21%	?	13%	32	9%	0.35µM*
Nc1nc2c(ncn2COC(CO)CO)c(=O)[nH]1	2%[8.37 µM]	19%	?	-81*	3%	-29%
COc1cc(-c2nc(-c3ccc4c(c3)[nH]c(=O)n4C)no2)cc(OC)c1OC	.	.	.	13	.	-19%[46.1 µM]
O=C(NCCc1ccc(Cl)cc1)c1ccc2c(c1)N(Cc1ccc(Cl)cc1)C(=O)CS2	.	.	?	-19	.	-12%[46.1 µM]
COc1ccc(C(Nc2ccc(S(=O)(=O)N3CCOCC3)cc2)C(=O)NCCC(C)C)cc1OC (stereo not given)	-40%	19%	6%[46.1 µM]	-28	?	-10%
O=C1C=C(N2CC2)c2ccccc2C1=O	.	.	.	-23	.	.
CC(C)c1ccc(Oc2cccc3c2S(=O)(=O)N(C2CCCC2)CC(COCc2ccccc2)O3)cc1 (stereo not given)	1%[8.37 µM]	.	.	-31	.	.
COc1cc(C(Nc2ccc(S(=O)(=O)N3CCC(C)CC3)cc2)C(=O)NCC2CCCO2)cc(OC)c1OC (stereo not given)	-17%	?	14%	?	13µM*	-3%
COc1cccc([C@H]2C(C(=O)c3sc(C)nc3C)=C(O)C(=O)N2CCN2CCOCC2)c1OC	.	.	10%	.	.	.
COc1cc(/C=N/NC(=O)c2ccccn2)ccc1OC(=O)c1ccccc1Br	?	2.1µM*	-6%	?	44%	?
Cc1cc(C)c(OCC(=O)N(Cc2ccco2)Cc2ccco2)c(C)c1	.	.	-13%[46.1 µM]	-20	.	1%[46.1 µM]
Cc1ccc(Sc2ncccc2COC(=O)Nc2c(C)cccc2C)cc1	?	7.4µM*	-15%	27	?	2.8µM*
CC1CN=C(Nc2ccc(N(C)C)cc2)S1 (stereo not given)	-10%	2.1µM*	8%	-31	17%	3%
c1ccc(-c2nn3c(Cn4nnc5ccccc54)nnc3s2)nc1	-31%	6%	19%	9	-18%	6%
O=c1[nH]c2ccccc2n1C1CCN(C(CCc2ccccc2)c2nnnn2C2CCCC2)CC1 (stereo not given)	.	.	.	-102*	.	.
CCCC[S@@](=N)(=O)CC[C@@H](N)C(=O)O	.	.	7%	.	.	.
S=C(N/N=C/c1ccccc1Cl)Nc1cccc(Cl)c1Cl	-27%	-18%	.	-65*	-13%	.
CCc1ccc(/C=C2/SC(=S)NC2=O)cc1	.	.	?	.	.	0%
COCCCNC(=O)Cn1cc(/C=C(\C#N)C(=O)NC2CCCC2)c2ccccc21	4%	9%	.	-3	14%	.
C=C1C[C@@]23CC[C@H]4[C@@](C)(CCC[C@@]4(C)C(=O)OC4OC(CO)C(O)C(O)C4O)[C@@H]2CC[C@]1(OC1OC(CO)C(O)C(O)C1OC1OC(CO)C(O)C(O)C1O)C3 (stereo not given in full)	.	.	1%	.	.	25%
COc1ccc(CN(C)C(=O)c2ccc(NC(=O)CC3SC(N4CCCC4)=NC3=O)cc2)c(OC)c1OC (stereo not given)	7%[8.37 µM]	5.9µM*	?	8	?	-1%
Cc1c(-c2ccccc2)[n+](=O)c(-c2ccco2)c(C)n1[O-]	9%	5.2µM*	?	51	2%	-21%
Fc1ccc(C2=NNC(=NCc3ccccc3)SC2)cc1F	-7%	?	?	?	?	1%
SMILES	HCV inh	Pf growth 96h	MARV entry inh	HCMV inh	Pf growth 48h	LASV entry inh
O=C(NCC(=O)N(Cc1ccccc1)C(C(=O)NC1CCCC1)c1ccco1)c1ccco1 (stereo not given)	-3%	5.2µM*	8%[46.1 µM]	0	-3%	?
CCS(=O)(=O)c1nc(S(=O)(=O)c2ccc(C)cc2)c(N2CCCCCC2)s1	.	.	.	-4	.	.
CC(=O)N1N=C(c2ccco2)CC1c1cc2ccc(C)cc2nc1Cl (stereo not given)	-19%	1%	?	31	-6%	-10%[46.1 µM]
FC(F)(F)c1ccccc1Cc1c(-c2cccc(Br)c2)nc2ccc(Br)cn12	.	.	.	-16	.	.
CCCN(CCC)CCCNC(=O)c1ccc2c(c1)N(CC)C(=O)c1ccccc1S2=O (stereo not given)	-10%	.	?	-1	?	1%
COC(=O)c1ccc2nc(-c3cccc(Br)c3)c(Cc3ccccc3)n2c1	.	.	.	4	.	.
CCCc1cc(=O)oc2cc(C)cc(OCC(=O)NCCCN3CCOCC3)c12	-20%	?	.	21	-27%	.
CCCCN(C)CCCNC(=O)CN1C(=O)COc2ccc(S(=O)(=O)N3CCC(C)CC3)cc21	.	.	-22%[46.1 µM]	2	.	?
CN(C)c1cc[n+](CC(=O)c2ccc(Br)cc2)cc1	-10%	?	-22%[46.1 µM]	-74*	?	?
O=C(Nc1ccc(N2CCOCC2)cc1)C1CC(=O)N(c2ccc(F)cc2)C1 (stereo not given)	0%	10µM*	-6%[46.1 µM]	-6	-22%	3%[46.1 µM]
Cc1noc(C)c1CSc1nc2ccccc2[nH]1	18%	-1%[5.75 µM]	14%	95	-16%	5%
COc1ccc(-c2csc3nc(-c4ccccc4OC)oc(=O)c23)cc1	-17%	6%	?	-69*	?	-4%[46.1 µM]
Cc1ccc(-c2cc(-c3ccc(C)cc3)[n+](C)o2)cc1	8.9µM*	0.37µM*	3.5µM*	-103*	1.2µM*	12µM*
CCCCCCCCCCCCCCCC[N+](C)(C)CC	?	2.6µM*	.	-96*	3.3µM*	.
COCCCN1C(=O)C(CC(=O)NCc2ccco2)CC(C(=O)N(C)C)=C1C (stereo not given)	.	.	.	-1	.	.
Cc1ccc(/C=C2\SC(=S)N(CC3CCCO3)C2=O)o1 (stereo not given)	-6%	?	21%[46.1 µM]	-85*	-30%	-2%
COc1cccc(NC(=O)Cn2c(=O)c3cccn3c3ccc(F)cc32)c1	.	.	.	-65*	.	-1%[46.1 µM]
CC1CN(C(=O)c2ccc(CNS(=O)(=O)c3cccc(Cl)c3)cc2)CC(C)O1 (stereo not given)	-5%	13%	-29%	-8	-7%	-7%
Cc1ccc(S(=O)(=O)c2nc(-c3ccccc3F)oc2N2CC(C)OC(C)C2)cc1 (stereo not given)	?	?	-17%	-20	-21%	16µM*
COc1ccc(NC(=O)CSc2nnc(-c3cccnc3)s2)cc1	9%	6.6µM*	11%[46.1 µM]	?	11%	?
O=C1/C(=C/c2cccs2)SC(=S)N1CCC(=O)N1CCCCC1CCO (stereo not given)	-9%	12µM*	?	-96*	?	16%[46.1 µM]
CCOc1ccc(CCNC(=O)c2ccc(CS(=O)(=O)Cc3ccccc3Cl)o2)cc1OCC	.	.	.	0	.	?
Cc1ccc(Nc2nc(-c3cccs3)cs2)nc1	?	42%	.	103	324%	.
COc1ccccc1/C=C1\SC(=O)N(CC(=O)N(C)C2CCS(=O)(=O)C2)C1=O (stereo not given)	7%	14%	.	-24	4%	.
CCOP(=O)(OCC)C(Nc1ccc(C(=O)O)cc1)c1ccccc1 (stereo not given)	8%	5%	.	-11	-1%	.
